PAFAH1B3 inh: PAFAH1B3 enzyme inhibitors, primary screen, biochemical, fluorescence polarization, human; actives 0.28% (n = 340,000); inhibition, % at 3.39 µM; Platelet-activating factor acetylhydrolase IB subunit alpha1 (Homo sapiens), Q15102; recombinant PAFAH1B3, FP-rhodamine probe;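 active = inhibition above the screen-wide average of all tested compounds plus 3 SD, cut at about 25% in these data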;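 note: 0% = enzyme with DMSO only and 100% = wells lacking PAFAH1B3 protein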
PAFAH1B2 FP inh: PAFAH1B2 enzyme inhibitors, primary screen, biochemical, fluorescence polarization, human | actives 1.2% (n = 340,000) | recombinant PAFAH1B2, FP-rhodamine activity probe | inhibition, % at 3.39 µM | Platelet-activating factor acetylhydrolase IB subunit alpha2 (Homo sapiens), P68402;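 active = inhibition above the mean of all tested compounds plus 3 SD, cut at about 24% in these data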;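 note: 0% = enzyme with DMSO and 100% = wells lacking PAFAH1B2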
Target sequence (P68402 whole entry, looked up): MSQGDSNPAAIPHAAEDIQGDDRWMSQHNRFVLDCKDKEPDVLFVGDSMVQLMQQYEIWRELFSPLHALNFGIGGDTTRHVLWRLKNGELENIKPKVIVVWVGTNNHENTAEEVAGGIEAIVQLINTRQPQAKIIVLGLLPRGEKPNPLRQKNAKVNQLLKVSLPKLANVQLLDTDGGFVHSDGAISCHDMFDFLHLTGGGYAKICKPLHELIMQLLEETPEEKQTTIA
EBNA-1 inhibitor: EBNA-1 DNA-binding inhibitors, primary screen, biochemical, fluorescence polarization. inhibition, % at 14.8 µM. actives 0.34% (n = 300,000); in the data active = inhibition above about 28%
pPAFAH FP inh: pPAFAH enzyme inhibitors, primary screen, biochemical, fluorescence polarization, human; Platelet-activating factor acetylhydrolase (Homo sapiens), Q13093; recombinant pPAFAH, FP-rhodamine probe fluorescence polarization; inhibition, % at 3.39 µM; actives 1.5% (n = 330,000); AID 463082, 2010;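 active = inhibition above the mean inhibition across the screen plus 3 SD, cut at about 25% in these data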;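 note: inhibitors block binding of the rhodamine activity-based probe so polarization drops; 0% = enzyme with DMSO and 100% = wells lacking pPAFAH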
Target sequence (Q13093 whole entry, looked up): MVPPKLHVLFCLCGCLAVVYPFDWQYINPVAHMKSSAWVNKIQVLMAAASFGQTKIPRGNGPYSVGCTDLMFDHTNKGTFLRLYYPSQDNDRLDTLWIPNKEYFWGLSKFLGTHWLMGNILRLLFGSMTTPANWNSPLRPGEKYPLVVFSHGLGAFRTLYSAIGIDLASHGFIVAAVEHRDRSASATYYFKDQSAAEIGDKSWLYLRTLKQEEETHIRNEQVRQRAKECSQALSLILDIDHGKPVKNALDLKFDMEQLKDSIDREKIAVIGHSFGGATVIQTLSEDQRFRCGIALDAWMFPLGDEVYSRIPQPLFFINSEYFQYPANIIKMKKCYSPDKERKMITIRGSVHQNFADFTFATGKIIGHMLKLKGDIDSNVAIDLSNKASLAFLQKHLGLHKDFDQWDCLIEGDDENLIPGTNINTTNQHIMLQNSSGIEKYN
ZTA counter: blocks Epstein-Barr virus ZTA, an EBNA-1 counter-screen. P03206. ZTA-DNA binding, fluorescence polarization. inhibition, % at 11 µM. actives 0.15% (n = 320,000); in the data active = inhibition above about 33%
PAFAH2 inh: PAFAH2 enzyme inhibitors, primary screen, biochemical, fluorescence polarization, human; actives 0.99% (n = 340,000); inhibition, % at 3.39 µM; AID 492956, 2010; recombinant PAFAH2, FP-rhodamine activity probe; Platelet-activating factor acetylhydrolase 2, cytoplasmic (Homo sapiens), Q99487;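 active = inhibition above the mean over all tested compounds plus 3 SD, cut at about 30% in these data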;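 note: inhibitors block probe labeling of enzyme so polarization drops; 0% = enzyme with DMSO and 100% = wells lacking PAFAH2 protein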
pPAFAH FP conf: pPAFAH (PLA2G7) enzyme inhibitors, confirmation, biochemical, fluorescence polarization, human; shares compounds with pPAFAH FP inh; recombinant pPAFAH, FP-Rh probe fluorescence polarization; inhibition, % at 3.39 µM; actives 72% (n = 2,300);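 active = mean inhibition of the triplicate above the hit cutoff set for the earlier primary screen, cut at about 25% in these data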;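 note: 0% = enzyme with DMSO and 100% = wells lacking pPAFAH enzyme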
An asterisk follows results filed as active; · = no result shown. Compounds with a hit are over-represented: about 2.9% of the library has one in this group of screens.

SMILES	PAFAH1B3 inh	PAFAH1B2 FP inh	EBNA-1 inhibitor	pPAFAH FP inh	ZTA counter	PAFAH2 inh	pPAFAH FP conf
CCc1ccc(CNC(=O)Cc2ccc(NC(=O)C3=C(C)OCCS3)cc2)cc1	1.3	3.0	-5.7	35.5*	-19.4	9.8	19.5
Cc1ccc(N=Nc2c(O)[nH]c(=O)[nH]c2=O)cc1S(=O)(=O)Nc1ccc(Br)cc1	13.3	-0.3	·	76.2*	·	18.4	24.5
CCNc1nc(SC(C(C)=O)C(C)=O)nc(N(C)C)n1	12.8	-0.1	-9.3	0.8	-3.6	5.2	·
COc1ccc(CCNC(=O)COC(=O)c2ccc(N3CCCC3=O)cc2)cc1OC	1.6	2.4	-4.7	6.3	-15.3	6.6	·
O=c1[nH]n2c(=O)c3c([nH]c2c1N=Nc1cccc(Cl)c1)CCC3	3.2	9.5	-3.9	24.5	1.0	15.6	·
Cc1ccc(/C=C/C(=O)Nc2cc(S(N)(=O)=O)ccc2O)cc1	8.7	11.6	7.4	1.9	6.9	24.4	·
O=C(CN1C(=O)NC2(CCCCCC2)C1=O)NCCc1ccc(F)cc1	5.7	2.0	·	-5.3	-0.6	-1.4	·
C/C(=N\NC(=O)c1cc(O)cc(O)c1)c1ccc(NC(=O)Cc2ccccc2)cc1	34.5*	18.9	-3.8	45.1*	-7.5	26.6	15.1
CC1=NN(c2ccccc2)C(=O)/C1=C/c1ccc(Cl)cc1	7.2	8.7	·	·	·	13.7	·
COc1ccc(NCc2cccnc2)cc1	5.8	-1.7	-2.2	-4.6	2.1	7.4	·
COc1ccc(CCNC(=O)COC(=O)c2cccs2)cc1OC	-3.1	6.0	-7.7	-2.7	-12.2	-1.5	·
Cc1cc2sc3nc(=O)n(-c4ccccc4)c(=O)n3c2cc1C	5.6	1.1	9.4	2.2	9.2	2.4	·
COc1ccc2noc3c2c1C(=O)c1ccccc1-3	24.6	19.9	0.6	38.1*	13.8	38.0*	25.0*
C/C(=N/OC(=O)c1ccc(C(F)(F)F)cc1)c1oc(C)nc1C	1.4	6.9	-5.5	-0.9	-10.9	1.1	·
O=C(N/N=C/c1ccc([N+](=O)[O-])o1)c1ccc(NS(=O)(=O)c2cccs2)cc1	18.2	2.7	0.3	38.5*	-1.2	13.8	12.4
Fc1ccccc1SCc1nnc(-c2ccccc2Br)o1	6.7	14.6	-1.0	4.4	-7.4	1.7	·
Cc1cc(S(=O)(=O)N2CCCC2)ccc1OCC(=O)Nc1ccc(C(N)=O)cc1	3.9	-0.8	·	49.6*	-2.8	3.0	4.1
Cc1ccc(S(=O)(=O)c2ccsc2NC(=O)c2ccccc2)cc1	3.2	1.2	·	·	·	-3.5	·
CCOc1ccc(S(=O)(=O)Nc2cccc(C(=O)NCCCN3CCOCC3)c2)cc1	-3.3	2.0	·	3.6	11.1	0.6	·
COC(=O)COc1ccc(C2Nc3c(Cl)ccc(C(=O)O)c3C3C=CCC32)cc1 (centres undefined)	5.6	2.6	4.4	36.2*	10.1	28.1	11.5
O=S(=O)(/N=C(/Nc1ccc(F)cc1F)c1ccccc1)c1ccc(Br)cc1	·	·	5.5	4.0	12.8	·	·
c1coc(-c2ncc[nH]2)c1	6.1	0.0	4.0	-0.8	4.8	3.9	·
COc1ccc(-c2cc(=O)oc3c(O)c(O)ccc23)cc1	21.1	4.7	-0.7	43.3*	6.2	28.8	79.5*
COCCN(C(=O)COC(=O)c1cc2c(s1)CCC2)c1c(N)n(Cc2ccccc2)c(=O)[nH]c1=O	9.8	9.0	17.6	56.4*	12.5	57.3*	34.4*
CN(CC(=O)NCCc1ccccc1)S(=O)(=O)c1ccc(Br)s1	5.0	11.6	-16.0	0.8	-7.9	7.4	·
SMILES	PAFAH1B3 inh	PAFAH1B2 FP inh	EBNA-1 inhibitor	pPAFAH FP inh	ZTA counter	PAFAH2 inh	pPAFAH FP conf
CCc1ccc(Nc2n[n+](-c3ccccc3)c(-c3c(Cl)cccc3Cl)s2)cc1	2.2	-0.5	-9.9	56.3*	-22.8	7.0	33.7*
COc1ccccc1-n1c(=O)c(C#N)c(-c2ccc([N+](=O)[O-])cc2)c2cc(C(=O)c3cc(F)ccc3O)cnc21	-2.1	2.4	-20.3	1.3	-4.7	-3.3	·
CC(=O)Nc1ccc(NC(=O)[C@@H](NC(=O)N2C[C@H]3C[C@@H](C2)c2cccc(=O)n2C3)C(C)C)cc1	10.5	1.4	7.6	3.2	18.2	1.9	·
CCc1c(C)sc(NC(=O)CC#N)c1C#N	7.6	9.2	0.6	34.5*	5.2	20.5	15.4
O=C(CCCCCN1C(=O)c2cccc3cccc(c23)C1=O)NCc1cccnc1	·	·	-5.8	48.8*	6.3	·	2.9
CCN(CC)S(=O)(=O)c1cccc(C(=O)N/N=C/c2cccc(O)c2O)c1	4.1	0.4	3.8	41.1*	-14.0	12.0	29.3*
O=C(O)C1Nc2c(O)cc(Cl)c([N+](=O)[O-])c2C2C=CCC12 (centres undefined)	63.3*	50.8*	57.8*	90.0*	90.5*	76.5*	38.6*
c1coc(-c2nc(-c3ccco3)c(-c3ccco3)nc2-c2ccco2)c1	46.9*	45.2*	38.1*	100.1*	76.0*	73.2*	42.6*
COc1ccccc1-n1c(SCC(=O)Nc2cccc3ccccc23)nc(O)cc1=O	0.6	0.5	7.0	37.5*	9.3	-0.7	0.0
CCOC(=O)N1CCN(C(=O)c2ccc3c(=O)n4c(nc3c2)CCCCC4)CC1	·	·	-3.2	55.8*	7.5	·	0.7
Cc1ccc(-c2csc(NS(=O)(=O)c3cccc(F)c3)n2)o1	9.1	5.1	·	46.5*	·	37.3*	72.3*
COc1ccc(Cl)cc1NC(=O)CSc1sc2c(O)cc(=O)[nH]c2c1C#N	4.2	-0.4	5.0	19.9	15.6	-9.4	·
COc1ccc(/C=C2\Oc3cc(OCC(=O)N4CCC[C@H]4CO)ccc3C2=O)c(OC)c1	1.3	-0.3	-7.6	7.1	-2.5	10.6	·
O=C(CCNS(=O)(=O)c1ccc(Br)cc1)NNC(=O)C1COc2ccccc2O1 (centres undefined)	6.2	17.3	·	-0.4	·	6.6	·
COc1ccc2c(=O)cc(CO)oc2c1	6.3	6.5	·	2.5	·	4.0	·
O=C(Nc1cc(S(=O)(=O)N2CCOCC2)ccc1O)c1ccc(NS(=O)(=O)c2ccc(Cl)s2)cc1	-4.4	7.2	7.8	45.0*	1.0	2.5	45.3*

Source: PubChem BioAssay
